This note sets out measurements from PubChem BioAssay (Tox21).

Each structure is given as a SMILES string. Where “and” joins values, the source holds several entries; their conditions need not be identical. Identical values can stand only once. Values without a mark were called inactive. Inconclusive results are not listed. Calls of active or inactive are those of the source. Unless noted, calls come from the whole dose curve; as a rule, active = well fitted curve in the direction sought with a large enough effect in the repeat runs; inconclusive = weak or mixed curves; inactive = no such curve, though single readings can be large; an effect the other way counts as inactive or inconclusive.

Assay [1] is described as follows: qHTS assay for small molecules that induce genotoxicity in human embryonic kidney cells expressing luciferase-tagged ATAD5 (AID 651632). Note: nearly all actives have a fitted effect of over 15% in size. A digest of the protocol: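 A rise in luciferase signal from ATAD5-tagged HEK293T cells marks genetic stress. Cells were exposed to compounds for 16 hr at 37C, 5% CO2, then luciferase was quantified after a 30 min room-temperature incubation with Amplite.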

The nature of assay [2]: qHTS assay for small molecule agonists of the p53 signaling pathway - cell viability (AID 651633; calls by dose curve; note: nearly all actives have a fitted effect of over 30% in size; note: potency is the fitted concentration of half-maximal effect). A digest of the protocol: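 Viability counter-read: CellTiter-Glo luminescence (30 min, room temperature) in the same p53RE-bla plates. These plates had been exposed to compounds for 16 h at 37 C.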
For orientation: In qHTS, concentration-response curves come from the screen itself.

A short description of assay [3]: qHTS assay for small molecule disruptors of the mitochondrial membrane potential - cell viability (AID 720634; calls by dose curve; note: nearly all actives have a fitted effect of over 20% in size; note: potency is the fitted concentration of half-maximal effect). A digest of the protocol: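 Cytotoxicity was quantified from ATP content by CellTiter-Glo luminescence in the same wells as the MMP dye read-out. HepG2 (2,000 cells/well) were plated overnight and exposed to compounds for 1 hr at 37 C.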
Assay [4] in a line: qHTS assay for small molecule disruptors of the mitochondrial membrane potential (AID 720635). Note: potency is the fitted concentration of half-maximal effect. A digest of the protocol: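 Mitochondrial membrane potential tracked with Mito-MPS dye, red aggregates (ex 540/em 590 nm) against green monomers (ex 490/em 535 nm). Compound treatment 1 hr at 37C, dye 30 min in HepG2.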
The nature of assay [5]: qHTS assay to test for compound auto fluorescence at 535 nm (green) in HepG2 cells (AID 720675).
Assay [6] in a line: qHTS assay to test for compound auto fluorescence at 460 nm (blue) in HEK293 cells (AID 720678). A digest of the protocol:
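Cells were seeded and left to adhere for 4-5 hr at 37C. Compounds were then pin-transferred. After an overnight incubation at 37C under 5% CO2, intrinsic fluorescence at 405/460 nm was measured and referenced to triamterene.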

A short description of assay [7]: qHTS assay to test for compound auto fluorescence at 590 nm (red) in HEK293 cells (AID 720679). A digest of the protocol:
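Each well held 2,000 HEK293 cells in medium containing 10% dialyzed FBS. Following 4-5 hr attachment at 37C, 23 nL test compound or DMSO was added; plates sat overnight, and red fluorescence (540/590nm) was recorded.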

Assay [8] can be described thus: qHTS assay to test for compound auto fluorescence at 535 nm (green) in HEK293 cells (AID 720680).
A short description of assay [9]: qHTS assay to test for compound auto fluorescence at 460 nm (blue) in HEK293 cell free culture (AID 720681). A digest of the protocol: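 Blue fluorescence (Ex 405/Em 460 nm, triamterene-equivalent) was read immediately after pin transfer of compound or DMSO into medium (DMEM, 10% FBS) without cells.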
Assay [10] is described as follows: qHTS assay to test for compound auto fluorescence at 535 nm (green) in HEK293 cell free culture (AID 720682). A digest of the protocol:
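Cell-free medium (DMEM, 10% FBS) receives compound or DMSO by pintool. Plate read directly at Ex 485/Em 535 nm. Signal converted to fluorescein equivalency.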

Assay [11] in a line: qHTS assay to test for compound auto fluorescence at 590 nm (red) in HEK293 cell free culture (AID 720683). A digest of the protocol: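 Red-channel autofluorescence of compounds in culture medium (DMEM, 10% FBS), no cells, measured at 540/590 nm. Rose Bengal sodium is the reference fluorophore for equivalence.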
Assay [12] can be described thus: qHTS assay to test for compound auto fluorescence at 590 nm (red) in HepG2 cell free culture (AID 720684). A digest of the protocol: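 Cell-free; medium MEM + 10% FBS; compound or DMSO added by pintool; read Ex 540/Em 590 nm; Rose Bengal sodium as red reference fluorophore.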
The nature of assay [13]: qHTS assay to test for compound auto fluorescence at 460 nm (blue) in HepG2 cell free culture (AID 720685). A digest of the protocol: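 Cell-free plates of MEM plus 10% FBS received 23 nL compound or DMSO vehicle; blue-channel (405/460 nm) intensity scored against triamterene as reference fluorophore.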
Assay [14] is described as follows: qHTS assay to test for compound auto fluorescence at 535 nm (green) in HepG2 cell free culture (AID 720686).
The nature of assay [15]: qHTS assay to test for compound auto fluorescence at 460 nm (blue) in HepG2 cells (AID 720687). A digest of the protocol: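 Blue-channel autofluorescence (Ex/Em 405/460 nm, triamterene-equivalent) was measured after 1 hr compound exposure at 37 C, 5% CO2. Cells were HepG2, plated overnight at 37 C in MEM plus 10% FBS.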
Assay [16] can be described thus: qHTS assay for small molecules that induce genotoxicity in human embryonic kidney cells expressing luciferase-tagged ATAD5 - cell viability (AID 651634; calls by dose curve; note: nearly all actives have a fitted effect of over 25% in size; note: potency is the fitted concentration of half-maximal effect). A digest of the protocol: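 Cytotoxicity counter-readout: after 15.5 hr compound treatment at 37C, live-cell protease activity in ATAD5-luciferase HEK293T cells measured by CellTiter-Fluor fluorescence, 30 min development at 37C.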

Assay [17] deals with Glucocorticoid receptor (Homo sapiens) (UniProt P04150). As to the kind of experiment: qHTS assay to identify small molecule agonists of the glucocorticoid receptor (GR) signaling pathway (AID 720691; active = well fitted activation curve with a large enough effect in the signal ratio in the repeat runs, not every such curve was filed as active; the % refers to the signal ratio). A digest of the protocol:
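Agonist-mode qHTS in HeLa cells stably expressing a glucocorticoid-response-element beta-lactamase reporter. Fluorescence intensity read with FRET substrate (2 h, room temperature) after 18 h compound treatment at 37 C.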

Assay [18] has the same target. As to the kind of experiment: qHTS assay to identify small molecule antagonists of the glucocorticoid receptor (GR) signaling pathway (AID 720692; active = well fitted inhibition curve with a large enough effect in the signal ratio in the repeat runs, not every such curve was filed as active; the % refers to the signal ratio). A digest of the protocol: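 Inhibition of dexamethasone-driven (5 nM final) beta-lactamase expression was measured in GRE-reporter HeLa cells over 18 h at 37C. Fluorescence was read after 2 h with the B/G FRET substrate at room temperature.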

Assay [19] in a line: qHTS assay for small molecule agonists of the p53 signaling pathway (AID 651631; calls by dose curve; note: nearly all actives have a fitted effect of over 15% in size). A digest of the protocol:
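p53RE-bla HCT-116 cells; compounds 16 h, 37 °C; LiveBLAzer B/G FRET substrate 2 h RT; fluorescence intensity read-out, qHTS format.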

Assay [20] can be described thus: qHTS assay to test for compound auto fluorescence at 590 nm (red) in HepG2 cells (AID 720674). A digest of the protocol:
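We screened compounds on adherent HepG2 cells, incubating them for an hour at 37 C in 5% CO2 before reading emission at 590 nm under 540 nm excitation; values reflect equivalence to Rose Bengal sodium fluorescence.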
% is set by controls: 0 for no effect and ±100 for the full control effect.

Sequence of Glucocorticoid receptor (Homo sapiens) (P04150 whole entry, looked up): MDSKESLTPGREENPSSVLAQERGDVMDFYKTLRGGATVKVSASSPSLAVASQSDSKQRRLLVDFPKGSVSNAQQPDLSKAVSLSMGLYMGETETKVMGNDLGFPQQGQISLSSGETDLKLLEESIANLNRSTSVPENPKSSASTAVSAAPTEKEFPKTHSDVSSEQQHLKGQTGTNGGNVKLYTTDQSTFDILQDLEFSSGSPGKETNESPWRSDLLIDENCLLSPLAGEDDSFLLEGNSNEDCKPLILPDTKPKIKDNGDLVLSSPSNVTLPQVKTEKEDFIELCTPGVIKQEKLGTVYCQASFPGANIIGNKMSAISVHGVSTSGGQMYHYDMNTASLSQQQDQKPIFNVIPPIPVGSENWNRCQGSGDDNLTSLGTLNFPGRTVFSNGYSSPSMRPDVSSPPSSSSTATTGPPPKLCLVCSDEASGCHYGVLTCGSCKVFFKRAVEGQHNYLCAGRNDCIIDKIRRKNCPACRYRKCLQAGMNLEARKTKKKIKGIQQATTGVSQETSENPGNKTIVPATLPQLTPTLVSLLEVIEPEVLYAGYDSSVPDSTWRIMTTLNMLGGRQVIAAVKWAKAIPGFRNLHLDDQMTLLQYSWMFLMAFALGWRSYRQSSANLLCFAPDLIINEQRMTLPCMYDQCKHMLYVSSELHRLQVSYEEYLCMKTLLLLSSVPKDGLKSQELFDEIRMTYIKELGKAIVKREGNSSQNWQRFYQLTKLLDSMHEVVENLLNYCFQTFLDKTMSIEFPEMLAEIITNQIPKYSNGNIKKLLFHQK

For the compound `CCn1c2ccccc2c2cc(N)ccc21`, the Potency entry in [1], in assay [2], in assay [3], in assay [5], in assay [6] and in assay [8] was “inactive” throughout. In addition, the Potency result in assay [9], in assay [10], in assay [13], in assay [14] and in assay [15] was “inactive” throughout. Further, in assay [4], the Potency was 27 µM (active) and 24.3 µM (active) and 7.7 µM (active). Further, the outcome in assay [7], in assay [11] and in [12] was inactive.

In the case of `CCCCCCCCCCCCCCCCCl`, the Potency entry in assay [1], in assay [2], in assay [16], in assay [3], in [17] and in [18] was “inactive” throughout. Also, the values for the fluorescence, % of fluorescein control in assay [5] and in [14] were -0.021% [at 18.6 µM] and -0.0406% [at 18.6 µM], respectively. The fluorescence, % of triamterene in assay [6] was 0.0135% [at 18.6 µM]. The fluorescence, % of fluorescent control in [7] is 0.199% [at 18.6 µM]; in assay [13], -0.0526% [at 18.6 µM]; in assay [15], -0.0903% [at 18.6 µM]. Also, the fluorescence, % of fluorescein in assay [8] is -0.0655% [at 18.6 µM]. The activity change in assay [10] is -0.0974% [at 18.6 µM, active compounds read high]. In addition, the fluorescence, % of Rose Bengal in assay [12] is -0.0105% [at 18.6 µM].

For the compound `O=C(OCc1ccccc1)c1ccc(O)cc1`, the Potency entry in [19], in [2], in [5], in [6], in assay [8] and in assay [10] was “inactive” throughout. Moreover, the Potency entry in [13], in assay [14], in assay [15], in [17] and in assay [18] was “inactive” throughout. In assay [4], the Potency is 13.3 µM (active) and 15.4 µM (active). In addition, the compound was classed as inactive in [20], in assay [7] and in assay [12].

With `c1cc(C(c2ccc(OCC3CO3)cc2)C(c2ccc(OCC3CO3)cc2)c2ccc(OCC3CO3)cc2)ccc1OCC1CO1` (stereo not given), the Potency result in assay [1], in [2], in assay [16], in assay [3], in assay [4] and in assay [5] was “inactive” in each case. The Potency result in assay [6], in [9], in assay [10], in [13], in assay [14] and in [17] was “inactive” in each case. Also, the Potency result in [18] was “inactive”. For the same compound, the compound was called inactive in assay [7], in assay [11] and in assay [12].

Turning to `CCCCC(CC)COC(=O)CC(C(=O)OCC(CC)CCCC)S(=O)(=O)O` (stereo not given), the Potency entry in assay [1], in [3], in [5], in assay [6], in [8] and in assay [9] was “inactive” in each case. Further, the Potency result in assay [10], in assay [13], in [14], in [15] and in assay [17] was “inactive” throughout. The Potency was 29.8 µM (active) and 58.8 µM (active) and 61.1 µM (active) in [2]; 58.8 µM (active) in assay [4]. Moreover, the compound was called inactive in assay [20], in [7] and in assay [12].

With `CN(C)c1ccc2nc3ccc(=[N+](C)C)cc-3sc2c1`, the Potency result in assay [1], in assay [5], in [6], in [8], in [10] and in [13] was “inactive” in each case. The Potency result in assay [14] and in assay [15] was “inactive” throughout. Also, the Potency in [2] is 3.35 µM (active); in [16], 11.9 µM (active) and 2.94 µM (active) and 48.6 µM (active); in assay [3], 10.6 µM (active) and 23.4 µM (active) and 61.1 µM (active); in assay [4], 2.37 µM (active) and 830 nM (active) and 1.37 µM (active). Further, the result in assay [7], in [11] and in assay [12] was inactive.

Turning to `CCOc1ccccc1C(N)=O`, the Potency result in [19], in [1], in assay [3], in assay [4], in assay [5] and in assay [6] was “inactive” throughout. The Potency entry in assay [8], in assay [9], in [10], in [13], in assay [14] and in assay [15] was “inactive” each time. The Potency result in assay [17] and in assay [18] was “inactive” each time. The outcome in assay [7], in assay [11] and in assay [12] was inactive.

With `O`, the Potency result in [19], in [2], in assay [16], in [3], in assay [5] and in assay [6] was “inactive” each time. Besides, the Potency result in assay [8], in assay [9], in [10], in assay [13], in assay [14] and in [15] was “inactive” in each case. The Potency in assay [4] was 31 µM (active). Moreover, the outcome in [7], in assay [11] and in [12] was inactive.
